Data on 92 compounds can be found in PubChem BioAssay AID1445 (SRMLSC, 2008).

The inhibition is the change of the read-out against control, counted positive when it falls.

Molecules are shown by their SMILES. About 910 (0.41%) of roughly 220,000 compounds were called active.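 Rule for the calls: active = primary inhibition above the hit cutoff, then over 50% inhibition at one or more dose response concentrations (cut at about 23% in these data, passing the limit was not always enough); inconclusive = conflicting primary data, or primary hits not chosen for dose response; inactive = low primary inhibition, or under 50% at every dose.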 The list comes from a sample in which actives are over-represented; it also holds similar structures and randomly drawn compounds. Entries with a potency or affinity are not part of this list.

For the test, the target named is Aminopeptidase N (Plasmodium falciparum (isolate 3D7)) (UniProt O96935). The experiment in a line: P. falciparum M1AAP inhibitors, biochemical, fluorogenic H-Leu-NHMec substrate, 1536-well (AID 1445).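 Note: plate controls were DMSO full reaction for no effect and no enzyme background for full effect.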 The following applies: recombinant M1AAP, H-Leu-NHMec fluorogenic kinetic assay; at 30 µM, hits give high values unless noted.
Sequence of Aminopeptidase N (Plasmodium falciparum (isolate 3D7)) (O96935 whole entry, looked up): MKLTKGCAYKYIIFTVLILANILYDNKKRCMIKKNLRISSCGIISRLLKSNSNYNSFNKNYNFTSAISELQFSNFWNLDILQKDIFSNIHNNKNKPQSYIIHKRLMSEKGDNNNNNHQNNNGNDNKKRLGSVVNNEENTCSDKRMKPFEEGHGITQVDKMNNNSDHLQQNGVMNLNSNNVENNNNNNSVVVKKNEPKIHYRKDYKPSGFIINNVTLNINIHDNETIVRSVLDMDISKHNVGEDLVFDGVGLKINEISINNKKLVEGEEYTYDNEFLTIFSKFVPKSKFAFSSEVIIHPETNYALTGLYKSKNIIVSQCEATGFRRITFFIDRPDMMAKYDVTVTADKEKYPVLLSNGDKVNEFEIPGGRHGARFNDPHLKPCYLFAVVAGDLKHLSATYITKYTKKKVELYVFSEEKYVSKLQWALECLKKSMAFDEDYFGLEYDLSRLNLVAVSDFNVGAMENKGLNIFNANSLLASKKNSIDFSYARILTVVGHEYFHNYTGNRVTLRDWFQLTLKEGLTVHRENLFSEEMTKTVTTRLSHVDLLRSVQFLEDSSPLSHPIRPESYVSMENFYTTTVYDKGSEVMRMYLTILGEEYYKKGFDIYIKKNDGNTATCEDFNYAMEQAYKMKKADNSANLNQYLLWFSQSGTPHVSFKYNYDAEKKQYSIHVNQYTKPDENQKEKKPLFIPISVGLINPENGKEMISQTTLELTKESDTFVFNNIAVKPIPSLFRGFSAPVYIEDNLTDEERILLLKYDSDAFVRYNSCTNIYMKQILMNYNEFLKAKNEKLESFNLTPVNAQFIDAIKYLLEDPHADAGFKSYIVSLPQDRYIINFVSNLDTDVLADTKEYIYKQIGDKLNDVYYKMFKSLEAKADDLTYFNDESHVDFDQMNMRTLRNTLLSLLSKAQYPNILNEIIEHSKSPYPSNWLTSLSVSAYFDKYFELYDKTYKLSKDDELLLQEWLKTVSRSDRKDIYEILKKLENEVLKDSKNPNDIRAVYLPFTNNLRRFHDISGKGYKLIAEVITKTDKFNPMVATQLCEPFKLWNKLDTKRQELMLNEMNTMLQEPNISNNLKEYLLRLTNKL
Regarding `O=C(NCCc1ccccc1)C1CCN(C(=O)c2sccc2-n2cccc2)CC1`, the inhibition is 5.4% (inactive).

With `C=CCn1c(SCc2nc3ccccc3c(=O)[nH]2)nc2scc(C3CC3)c2c1=O`, the inhibition was 1.15% (inactive).

With `COC(=O)c1nc(N)sc1-c1ccc(Cl)cc1`, the inhibition is 7.93% (inactive).

For `O=C(N/N=C/c1ccc(-c2cccc([N+](=O)[O-])c2)o1)c1ccc([N+](=O)[O-])cc1`, the inhibition is 2.39% (inactive).

For the compound `N#CC1=C(N)C2=CCCC[C@H]2[C@H](c2ccc(Br)cc2)C1(C#N)C#N`, the inhibition is 1.37% (inactive).

For `O=C(CSc1ncc(C(F)(F)F)cc1Cl)NCC1CCCO1` (configuration not stated), the inhibition is 0.4% (inactive).

With `CC(C)CC(C(=O)Nn1cnnc1)N1C(=O)c2ccccc2C1=O` (configuration not stated), the inhibition was 25.1% (active).

Regarding `CCc1ccc(NC(=O)COc2ccc(/C=C(/C#N)c3nc4ccccc4[nH]3)cc2OC)cc1`, the inhibition is 11% (inactive).

In the case of `O=C1/C(=C/c2ccc(O)c([N+](=O)[O-])c2)SC(=S)N1Cc1ccccc1`, the inhibition is 10.2% (inactive).

Consider `Cc1nc2ccc(Cl)cc2c(-c2ccccc2Cl)c1CC(=O)O`, for which the inhibition is -0.5% (inactive).

For the compound `CN(C(=O)c1c[nH]c(=O)cc1C(F)(F)F)c1ccc(Cl)c(Cl)c1`, the inhibition is -1.25% (inactive).

Take `CCOc1cc(/C=N/O)ccc1OS(=O)(=O)c1ccc(C)cc1`: the inhibition is 13.6% (inactive).

For `CCCCN(C)c1c(N2CCC(C(=O)OCC)CC2)c(=O)c1=O`, the inhibition is 12.2% (inactive).

Turning to `COCCn1c(SCC#N)nnc1-c1ccc2c(c1)OCO2`, the inhibition was -1.51% (inactive).

`NS(=O)(=O)c1ccc(NC(=O)COC(=O)CCNC(=O)NC23CC4CC(CC(C4)C2)C3)cc1`: the inhibition is 2.67% (inactive).

`O=C(O)CSCC(=O)Nc1ccc(-c2nc3ccccc3s2)cc1`: the inhibition was 7.28% (inactive).

Consider `CC(=O)Nn1cnc2c(c1=O)C1(CCCCC1)Cc1ccccc1-2`, for which the inhibition was 4.35% (inactive).

In the case of `O=c1cc(-c2ccccc2)c2cc(Cl)c(O)c(CN3CCOCC3)c2o1`, the inhibition is 5.98% (inactive).

Regarding `Cc1ccc(C(NC(=O)N2CCN(C)CC2)C(Cl)Cl)cc1F` (configuration not stated), the inhibition was 0.01% (inactive).

`CN(C)S(=O)(=O)c1ccc(C(=O)N2CCN=C2SCc2cccnc2)cc1`: the inhibition was -3.94% (inactive).

With `COCC(=O)NC1CCCCCC1`, the inhibition is 2.18% (inactive).

Take `CCCCCc1ccc(CC(=O)O)cc1`: the inhibition is 3% (inactive).

As for `O=C(O)c1ccc(N/N=C/c2ccc(-c3cccc(Cl)c3)o2)cc1`, the inhibition is 13.1% (inactive).

`Cc1cc2oc(=O)cc(CN3CCC(C)CC3)c2c(C)c1Cl`: the inhibition is 8.55% (inactive).

As to `COCC(=O)N1CCN(c2cccc(C(F)(F)F)c2)CC1`, the inhibition is -4.62% (inactive).

Consider `CN(CCc1ccccn1)C(=O)Nc1ccc(C(C)(C)C)cc1`, for which the inhibition was 2.28% (inactive).

With `CSc1nnnn1-c1ccc(C(=O)O)cc1`, the inhibition is 5.73% (inactive).

On to `COc1ccc(S(=O)(=O)Nc2nncs2)cc1`, for which the inhibition is -0.42% (inactive).

With `C=CCN1C(=O)/C(=c2\sc3nc(=O)c(Cc4ccc(OC)c(OC)c4)nn3c2=O)c2ccccc21`, the inhibition is 11.6% (inactive).

For the compound `C=CCNc1nc2ccccc2c(=O)[nH]1`, the inhibition was 7.55% (inactive).

As for `CCc1cc2c(-n3nc(C)cc3C)ncnc2s1`, the inhibition is 4.83% (inactive).

As for `O=C(NCc1ccccn1)C(=O)NCc1ccccn1`, the inhibition was 5.31% (inactive).

In the case of `Cc1[nH]n(-c2cccc(Cl)c2)c(=O)c1-c1ccc(Cl)cc1`, the inhibition was 27.2% (active).

`CCOC(=O)c1cccc(Nc2ncnc3ccccc23)c1`: the inhibition is 6.34% (inactive).

`O=C(CC1(c2ccc(Cl)cc2)C2CC3CC(C2)CC1C3)NCCO` (configuration not stated): the inhibition was 3.19% (inactive).

Take `CCOc1cc(/C=C2\C(=O)N(c3nc(-c4ccc(Br)cc4)cs3)N=C2c2ccccc2)ccc1O`: the inhibition is 15.7% (inactive).

In the case of `O=C(O)c1c2c(nc3ccc(S(=O)(=O)N4CCC(C(=O)NC5CCCCCC5)CC4)cc13)CCCC2`, the inhibition is 23.1% (inactive).

Regarding `Brc1cc2c(cc1C1Nc3ccccc3C3C=CCC31)OCO2` (configuration not stated), the inhibition is 6.9% (inactive).

On to `Cc1ccc2nc(N3C(=O)C(O)=C(C(=O)c4ccco4)C3c3cccs3)sc2c1` (configuration not stated), for which the inhibition is 27.4% (active).

`Cc1ccc(/C=N/N=C2\SCC(=O)N2CC2CC2)cc1`: the inhibition is 3.09% (inactive).

With `CCCCn1c(NC(=O)c2ccccc2)c(C#N)c2nc3ccccc3nc21`, the inhibition is 2.47% (inactive).

As to `C[C@@H]1Cc2c(O)c(O)cc(O)c2C(=O)O1`, the inhibition was -2.7% (inactive).

For the compound `CCOc1cc(OCC)nc(S(C)(=O)=O)n1`, the inhibition was 2.35% (inactive).

Regarding `CCc1nn(C(C)C(=O)NCCc2ccc(OC)c(OC)c2)c(=O)c2cc3occc3n12` (configuration not stated), the inhibition was 10.4% (inactive).

As for `CCSc1nnc2c(n1)OC1(CCCC1)Nc1ccccc1-2`, the inhibition is 12.5% (inactive).

As for `Cc1cc(NS(=O)(=O)c2ccc(NC(=O)C(C(C)C)N3C(=O)c4ccccc4C3=O)cc2)nc(C)n1` (configuration not stated), the inhibition was 11.3% (inactive).

`O=C(NCc1ccccc1)c1cc(-c2cccs2)on1`: the inhibition was -3.95% (inactive).

`COC(=O)CP(=O)(c1ccccc1)c1ccccc1`: the inhibition was 6.71% (inactive).

For the compound `O=c1cc(-c2ccccc2Cl)oc2c(NS(=O)(=O)c3ccccc3OC(F)(F)F)ccc(O)c12`, the inhibition is 3.26% (inactive).

As for `Cc1nc(Cl)sc1C(=O)Nc1ccccc1`, the inhibition was 2.8% (inactive).

With `C=CCn1c(COc2ccc(Cl)cc2)nnc1SCC(=O)N/N=C/c1ccccc1`, the inhibition was 0.22% (inactive).

Regarding `O=C(NN1C(=O)c2ccccc2NC1c1ccccn1)c1ccc(Br)cc1` (configuration not stated), the inhibition was 8.07% (inactive).

`CCC(C)[C@H](NC(=O)NC1CC1)C(=O)O` (some centres not stated): the inhibition was 5.68% (inactive).

`COc1ccc(C(=O)NCCCN2CCOCC2)cc1S(=O)(=O)N1CCCc2ccccc21`: the inhibition is -1.32% (inactive).

On to `COc1ccc(C(=O)NNC(=O)Nc2ccc(C)cc2)cc1`, for which the inhibition was -2.61% (inactive).

As for `COc1ccccc1OCC(=O)N/N=C1\CCc2ccccc21`, the inhibition was -5.88% (inactive).

For `CC(CN1CCCC1)C(=O)NN` (configuration not stated), the inhibition was -2.99% (inactive).

With `CCOC(=O)C1CCCN(CC(=O)c2c[nH]c3ccc(C)cc23)C1` (configuration not stated), the inhibition was 5.27% (inactive).

For the compound `CCOC(=O)N1CCN(C(=O)C(=O)NNC(=O)COc2ccc(Cl)c(C)c2)CC1`, the inhibition was 3.22% (inactive).

Take `NC(=O)Cn1c(-c2nonc2N)nc2ccccc21`: the inhibition is 2.36% (inactive).

For the compound `O=C(N/N=C(\CC(=O)c1cccs1)C(F)(F)F)c1cccnc1`, the inhibition is 22.1% (inactive).

Consider `CC(=O)N1CCN(c2ccc(NC(=O)C(C)Oc3ccc(Cl)cc3Cl)cc2)CC1` (configuration not stated), for which the inhibition was 4.51% (inactive).

Take `O=C(COC(=O)CCc1ccc(S(=O)(=O)N2CCOCC2)cc1)NCc1ccccc1Cl`: the inhibition was -2.82% (inactive).

Turning to `Cn1c(N)c(C(=O)COC(=O)C2=COCCO2)c(=O)n(C)c1=O`, the inhibition is 3.8% (inactive).

As to `Cn1nnnc1Sc1ccc([N+](=O)[O-])cc1Cl`, the inhibition was 4.02% (inactive).

As for `Cc1ccc(/C=C(\CCC(=O)O)c2nc3ccccc3s2)cc1[N+](=O)[O-]`, the inhibition was 15.5% (inactive).

As for `COc1ccc(C(=O)/C=C/Nc2cc(C)on2)cc1`, the inhibition was 8.8% (inactive).

Regarding `O=CN1CCN(C(=O)COc2ccc(Cl)cc2Br)CC1`, the inhibition was 1.29% (inactive).

For the compound `COC(=O)c1ccc(CSc2nc3c(c(=O)n2-c2ccccc2)SCC3)o1`, the inhibition was 5.07% (inactive).

Consider `OC1=C(O)c2nc3ccccc3nc21`, for which the inhibition was -5.83% (inactive).

Take `CCOc1cc(C)c(Cl)cc1S(=O)(=O)NCC1CCCO1` (configuration not stated): the inhibition was 1.73% (inactive).

For `O=S(=O)(Nc1ccc(-c2nc3cccnc3s2)cc1)c1ccc(Cl)s1`, the inhibition was 13.1% (inactive).

`Cc1cccc(C)c1-n1c(C)cc(/C=N/NC(=O)CSc2ncccn2)c1C`: the inhibition is 4.32% (inactive).

Regarding `NS(=O)(=O)c1ccc(N2N=C(c3ccc(Br)cc3)CC2c2ccc(F)cc2)cc1` (configuration not stated), the inhibition was 5.03% (inactive).

For `COc1ccccc1C(=O)N1CCN(Cc2cn[nH]c2-c2ccc(F)cc2F)CC1`, the inhibition is 3.76% (inactive).

`CCN1C(=O)/C(=C2\SC(=S)N(CC3CCCO3)C2=O)c2ccccc21` (configuration not stated): the inhibition was 2.68% (inactive).

For the compound `CCCCn1c(N)c(S(=O)(=O)c2ccc(C)cc2)c2nc3ccccc3nc21`, the inhibition is 12.5% (inactive).

For `COc1ccc(CCNC(=O)C(C)Sc2ccccc2)cc1OC` (configuration not stated), the inhibition is -0.82% (inactive).

`NC(=O)C(=O)N/N=C/c1c(F)c(F)c(F)c(F)c1F`: the inhibition is 13.6% (inactive).

`Cc1cccc(NC(=O)CN2C(=O)COc3ccc(Cl)cc32)c1C`: the inhibition was 0.78% (inactive).

For `CC(C)CCNC(=O)C(c1ccco1)N(CCCO)C(=O)Cn1nnc(-c2ccc(F)cc2)n1` (configuration not stated), the inhibition is 2.71% (inactive).

Regarding `Cc1ccc2[nH]c(=O)c(CN(CC3COCCO3)C(=O)Nc3ccccc3C)cc2c1` (configuration not stated), the inhibition was 13.8% (inactive).

As for `O=S(=O)(NCC(c1cccnc1)N1CCN(c2ccc(F)cc2)CC1)c1cccs1` (configuration not stated), the inhibition was -1.2% (inactive).

With `O=S(=O)(Nc1nc2ccccc2nc1Nc1ccc2c(c1)OCO2)c1ccccc1`, the inhibition was 33.5% (inactive).

As to `COc1ccc(/C=N/NC(=O)c2ccccc2O)cc1Cn1cc([N+](=O)[O-])cn1`, the inhibition was 5.5% (inactive).

For `CCc1nnc(NC(=O)CSc2nnc(-c3ccco3)o2)s1`, the inhibition is -0.37% (inactive).

With `NC(=O)N/N=C/c1cn(-c2ccccc2)nc1-c1cccs1`, the inhibition is 4.92% (inactive).

For the compound `Cc1ccc(N2C(=O)CCC2(C(N)=O)c2ccccc2)cc1` (configuration not stated), the inhibition is -0.36% (inactive).

Turning to `CCn1c(CCNC(=O)c2ccc(Cl)c(Cl)c2)nnc1SCCOc1ccc(OC)cc1`, the inhibition is 1.21% (inactive).

On to `COc1ccc(S(=O)(=O)Nc2cc(Cl)ccc2OC)cc1`, for which the inhibition was 4.45% (inactive).

Consider `CC1=C(C(=O)c2ccccc2)C(c2ccc(OC(F)F)cc2)NC(=S)N1` (configuration not stated), for which the inhibition is 3.11% (inactive).

For `c1ccc(N2N=C(c3cccs3)CC2c2ccco2)cc1` (configuration not stated), the inhibition was 18.2% (inactive).
